Screens deposited in PubChem BioAssay by several laboratories.
In the library only some 4.6% were active in any assay of this set; here they are far more common.
PfHsp90 set2: growth inhibition of yeast expressing Plasmodium Hsp90. S. cerevisiae expressing PfHsp90, BacTiter-Glo ATP, 48 h; yeast lacking PDR1 and PDR3 efflux regulators. inhibition, % at 9.4 µM. 0.32% of 310,000 active;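 active = every replicate shows inhibition above about 80%, whatever the replicate mean, limit read from the data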;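 also: 0% = DMSO neutral controls and 100% = 20 µM radicicol positive controls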
TIM10 inh: growth inhibitors of TIM10 yeast strain | S. cerevisiae TIM10 strain growth, BacTiter-Glo luminescence, 24 h | inhibition, % at 10 µM | 1.4% of 330,000 active;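 active = inhibition of 40% or more at the single tested concentration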;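 also: wild-type TIM10 isogenic control strain grown at permissive 25 °C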
SKKanGAS inh: blocks kanamycin growth of S. pyogenes SKKanGAS strain. BacTiter-Glo, 6 h. inhibition, % at 7.5 µM. 1.3% of 300,000 active. AID 1662;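 active = mean replicate score, as percent of positive control median, at least 50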;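 also: strain carries kanamycin resistance gene driven by streptokinase promoter and grows in 40 µg/ml kanamycin; loss of luminescence reflects streptokinase promoter inhibition or plain growth inhibition; 0% = median of DMSO wells and 100% = positive control at its reference dose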
V-ATPase pHluor: yeast V-ATPase proton transport regulation by pHLuorin; S. cerevisiae, pHLuorin cytosolic pH fluorescence; response, % at 10 µM; 0.37% of 350,000 active; in the data active = response mostly above about 7.3%, no sharp cut-off; inactive = mostly below about 5.4%; also: actives read high
tim10-1 inh: tim10-1 yeast growth inhibition; inhibition, % at 20 µM; S. cerevisiae tim10-1 ts strain growth, BacTiter-Glo, 24 h; 2.2% of 330,000 active;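 active = inhibition of at least 40%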;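 also: mutant grown at 25 °C; 0% = DMSO wells with yeast and 100% = wells holding no yeast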
tim23-1 inh: tim23-1 yeast growth inhibition; S. cerevisiae tim23-1 growth, BacTiter-Glo luminescence, 24 h; inhibition, % at 20 µM; 1.3% of 330,000 active;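 active = growth inhibition of the mutant yeast at or above 50%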;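 also: temperature-sensitive mutant grown at 25 °C; plate controls were DMSO-treated mutant yeast for no effect and medium wells lacking yeast for full effect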
tim10-1 confirm: confirmation of tim10-1 mutant yeast growth inhibitors; shares compounds with tim10-1 inh; S. cerevisiae tim10-1 ts strain growth, BacTiter-Glo, 24 h; inhibition, % at 20 µM; 56% of 7,400 active; AID 463213;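 active = inhibition of yeast growth at or above a set limit in either of two repeat tests at 20 µM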;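 also: tim10-1 mutant grown at permissive 25 °C to find synthetic lethal compounds; 0% = DMSO yeast wells and 100% = medium wells without yeast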
tim10 confirm: TIM10 yeast growth inhibition, confirmed; shares compounds with TIM10 inh; S. cerevisiae tim10 strain growth, BacTiter-Glo luminescence, 24 h; inhibition, % at 10 µM; 63% of 4,600 active;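 active = inhibition of yeast growth at or above a set limit in either of two replicates at 10 µM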;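 also: this counterscreen used the strain with wild-type TIM10; 0% = yeast with DMSO and 100% = medium wells lacking yeast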
* = called active by the depositor.

`Cc1ccc(F)c([C@H]2[C@H]3C=CC[C@@H](C)[C@@H]3C(=O)N2Cc2ccccc2)c1` gave PfHsp90 set2 -32.4, TIM10 inh 45.0*, SKKanGAS inh 35.1, V-ATPase pHluor -3.2, tim10-1 inh 49.7*, tim23-1 inh 48.3, tim10-1 confirm 28.3 and tim10 confirm 35.5*.
For CCN(CC)Cc1cc2[nH]c3c4ccc(Cl)cc4ncc3c2cc1OC the results were PfHsp90 set2 -24.6, TIM10 inh 68.0*, SKKanGAS inh -2.2, V-ATPase pHluor 0.3, tim10-1 inh 57.1*, tim23-1 inh 33.9, tim10-1 confirm 50.0* and tim10 confirm 35.0*.
Screening Cc1ccccc1OCC(=O)N/N=C/c1ccc([N+](=O)[O-])o1 returned PfHsp90 set2 -12.3, TIM10 inh 41.6*, SKKanGAS inh 2.9, V-ATPase pHluor 5.9, tim10-1 inh 44.6*, tim23-1 inh 45.5, tim10-1 confirm 35.1* and tim10 confirm 22.8.
For O=C(c1ccc(-c2ccc([N+](=O)[O-])cc2)o1)N1CCCC(C(F)(F)F)C1 (stereo not drawn) the results were TIM10 inh 42.6*, SKKanGAS inh -4.6, V-ATPase pHluor 5.1, tim10-1 inh 64.0*, tim23-1 inh 43.9, tim10-1 confirm 55.5* and tim10 confirm 47.6*.
O=C(c1ccsc1)N1CCCC(N2CCOCC2)C1 (stereo not drawn) was read as PfHsp90 set2 2.9, TIM10 inh -5.5, SKKanGAS inh -4.4, V-ATPase pHluor -2.9, tim10-1 inh -2.7 and tim23-1 inh -11.1.
Screening COc1ccccc1-c1csc(-n2ncc(C#N)c2N)n1 returned PfHsp90 set2 4.2, TIM10 inh 4.6, SKKanGAS inh -0.6, V-ATPase pHluor -0.8, tim10-1 inh -6.3 and tim23-1 inh -2.9.
`C=CC[C@H]1Cc2c(cccc2[N+](=O)[O-])[C@H](CC=C)N1` gave PfHsp90 set2 -2.1, TIM10 inh 23.6, SKKanGAS inh -6.6, V-ATPase pHluor -1.1, tim10-1 inh 29.3 and tim23-1 inh 32.4.
`Cn1c(=O)n(Cc2ccccc2)c(=O)c2c1nc1n2CCCN1CCc1ccccc1` gave PfHsp90 set2 51.7, TIM10 inh 47.0*, SKKanGAS inh 5.7, V-ATPase pHluor 0.2, tim10-1 inh 43.5*, tim23-1 inh 42.0, tim10-1 confirm 40.9* and tim10 confirm 34.1*.
For CCOC(=O)C1CCCN(C2=C(NS(=O)(=O)c3ccc(Br)cc3)C(=O)c3ccccc3C2=O)C1 (stereo not drawn) the results were PfHsp90 set2 2.6, TIM10 inh 14.7, SKKanGAS inh 21.9, V-ATPase pHluor -1.0, tim10-1 inh 34.2 and tim23-1 inh 35.6.
O=C(c1cc(-c2ccc3c(c2)OCO3)on1)N1CCN(c2ccccc2)CC1 was read as TIM10 inh 43.7*, SKKanGAS inh -3.3, V-ATPase pHluor -0.7, tim10-1 inh 41.5*, tim23-1 inh 40.3, tim10-1 confirm 30.8* and tim10 confirm 41.4*.
`O=c1cc(-c2ccccc2)nc(Sc2ccc([N+](=O)[O-])cc2[N+](=O)[O-])[nH]1` gave PfHsp90 set2 0.5, TIM10 inh -12.8, SKKanGAS inh 2.5, V-ATPase pHluor 0.5, tim10-1 inh 20.8 and tim23-1 inh 27.6.
CCCCNc1c(-c2cccc(SC(C)CC)c2)nc2ccc(Cl)cn12 (stereo not drawn) was read as PfHsp90 set2 1.4, TIM10 inh 11.6, V-ATPase pHluor -3.2, tim10-1 inh 14.2 and tim23-1 inh 31.1.
O=C(O)c1cc(-c2ccccc2)c(N2CCOCC2)s1 was read as PfHsp90 set2 16.8, TIM10 inh 5.7, SKKanGAS inh 8.1, V-ATPase pHluor 0.2, tim10-1 inh 2.9 and tim23-1 inh 3.9.
For COc1cccc(/C=c2\sc3nc(-c4cccs4)nn3c2=O)c1OC the results were PfHsp90 set2 -0.2, TIM10 inh 51.0*, SKKanGAS inh -5.7, V-ATPase pHluor 3.0, tim10-1 inh 42.0*, tim23-1 inh 36.5, tim10-1 confirm 33.1* and tim10 confirm 1.3.
Screening CCC(=O)OCCNc1cc(Sc2nc3ccccc3s2)c2nonc2c1[N+](=O)[O-] returned PfHsp90 set2 11.2, TIM10 inh 77.4*, SKKanGAS inh inconclusive, V-ATPase pHluor -2.6, tim10-1 inh 93.2*, tim23-1 inh 27.5, tim10-1 confirm 91.0* and tim10 confirm 94.2*.
Screening O=C1C=C(c2ccc3ccccc3c2)C[C@@H](c2ccc(Cl)cc2)C1 returned PfHsp90 set2 0.7, TIM10 inh 8.7, V-ATPase pHluor -6.5, tim10-1 inh -6.6 and tim23-1 inh -0.1.
Cc1ccc2c(c1)C1CN(C)CCC1N2C(=O)c1cccc(S(=O)(=O)N2CC(C)CC(C)C2)c1 (stereo not drawn) was read as PfHsp90 set2 16.8, TIM10 inh 55.0*, SKKanGAS inh -3.6, V-ATPase pHluor -3.0, tim10-1 inh 46.7*, tim23-1 inh 24.9, tim10-1 confirm 42.5* and tim10 confirm 38.3*.
C=CCn1c(CCc2cc(C(C)(C)C)c(O)c(C(C)(C)C)c2)n[nH]c1=S was read as PfHsp90 set2 -2.6, TIM10 inh 41.7*, SKKanGAS inh 20.0, V-ATPase pHluor -0.4, tim10-1 inh 49.8*, tim23-1 inh 47.0, tim10-1 confirm 20.9 and tim10 confirm 40.4*.
Screening CCOc1ccc(C(=O)C(C)OC(=O)c2nc(Cl)ccc2Cl)cc1 (stereo not drawn) returned TIM10 inh -21.9, SKKanGAS inh 6.6, V-ATPase pHluor -1.5, tim10-1 inh 9.8 and tim23-1 inh 8.7.
For Cc1cc(Sc2nc(N)ncc2[N+](=O)[O-])ncn1 the results were PfHsp90 set2 39.3, TIM10 inh 48.7*, SKKanGAS inh -1.9, V-ATPase pHluor 0.1, tim10-1 inh 51.4*, tim23-1 inh 41.4, tim10-1 confirm 47.9* and tim10 confirm 31.9*.
Screening CCOC(=O)N/N=C\c1ccc(-c2cc(Cl)ccc2Cl)o1 returned PfHsp90 set2 10.8, TIM10 inh 41.2*, SKKanGAS inh -20.2, V-ATPase pHluor 2.3, tim10-1 inh 44.1*, tim23-1 inh 32.8, tim10-1 confirm 34.1* and tim10 confirm 34.6*.
Screening CCOC(=O)c1ccc(N2C(=O)CC(N3CCCC(C)C3)C2=O)cc1 (stereo not drawn) returned TIM10 inh 46.4*, SKKanGAS inh 1.7, V-ATPase pHluor -0.5, tim10-1 inh 65.6*, tim23-1 inh 27.7, tim10-1 confirm 66.2* and tim10 confirm 46.6*.
COc1ccc(CNc2ncnc3cc(Cl)ccc23)cc1OC was read as PfHsp90 set2 7.6, SKKanGAS inh 5.6 and V-ATPase pHluor -1.5.
CN(C(=O)CCNC(=O)Cn1cnc2ccccc2c1=O)c1ccccc1F was read as PfHsp90 set2 9.0, TIM10 inh -19.4, SKKanGAS inh 0.4, V-ATPase pHluor -1.9, tim10-1 inh 11.6 and tim23-1 inh 8.9.
`COc1ccc(C2OCC(C)([N+](=O)[O-])CO2)cc1` (stereo not drawn) gave PfHsp90 set2 11.0 and V-ATPase pHluor -1.6.
